# Data reported in PubChem BioAssay AID588651 (The Scripps Research Institute Molecular Screening Center, 2011).
# A number with no mark means an inactive call. Cut-off read from the data, not from the text of the source: active = inhibition above about 65%; inactive = the rest.
# System: Fam108b
# Assay: Fam108b inhibition by ABPP, late-stage follow-up, biochemical, gel-based ABPP, recombinant soluble Fam108b, HTS hits, complex proteome (AID 588651);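 note: Fam108b spiked into mouse brain membrane proteome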
# Conditions: FP-rhodamine labeling in proteome, at 20 µM, hits give high values
row,SMILES,inhibition [%]
1,NC(Cc1cc(O)c(O)cc1O)C(=O)O (stereo not drawn),0
2,Cc1ccccc1N1C(=O)/C(=C/c2ccco2)C(=O)NC1=S,0
3,C[n+]1c(-c2ccccc2)c2cc(N)ccc2c2ccc(N)cc21,0
